Screening data: PubChem, several laboratories
697 NFkB inh: lowers PMA/ionomycin-induced NF-kB signal in 697 B cells; 697 B-cell NF-kB luciferase reporter, 16 h; inhibition, % at 4 µM; 0.33% of 330,000 active; AID 435022; in the data active means inhibition above about 35%
Gli-Sufu block: Gli-Sufu pathway antagonism; Sufu-KO-LIGHT fibroblasts, Gli luciferase reporter luminescence; inhibition, % at 5 µM; 0.74% of 340,000 active;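 active means inhibition above about 55%, limit read from the data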;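 further: 0% = DMSO-treated cells and 100% = wells with medium but no cells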
Jurkat NFkB inh: lowers PMA/ionomycin-induced NF-kB signal in Jurkat cells. PMA/ionomycin-induced NF-kB luciferase reporter, luminescence. inhibition, % at 4 µM. 0.53% of 330,000 active. AID 435003; in the data active means inhibition above about 50%
esBAF inh: inhibitors of esBAF chromatin remodeling in mouse ES cells; AID 602393; reporter increase, % at 12.5 µM; 2% of 350,000 active; Bmi1-luciferase knock-in reporter, 24 h; 100% = twice the neutral-well signal; in the data active means activation above about 40%;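 further: 0% = median of the plate's neutral control wells and 100% = double that signal; a rise in the Bmi1 reporter signal indicates esBAF inhibition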
SMARCA2 activ: increases SMARCA2 function in MMTV reporter cells | MG213 cells, MMTV-luciferase reporter, dexamethasone, overnight | activation, % at 9.1 µM | 1% of 370,000 active; in the data active means activation above about 7.8%;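 further: 0% = vehicle wells and 100% = reference activator wells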
Jurkat NFkB conf: inhibitors of the PMA/ionomycin-induced NF-kB reporter in Jurkat cells, retest; inhibition, % at 4 µM; Jurkat NF-kB luciferase, 16 h; 27% of 2,700 active; shares compounds with Jurkat NFkB inh; AID 435020;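 active means inhibition reaching about 45% at 4 µM in either replicate, limit read from the data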;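 further: plate controls were PMA/ionomycin stimulated DMSO wells for no effect and unstimulated DMSO wells for full effect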
* = called active by the depositor; ? = inconclusive; / = not tested or not shown. Sampled rows, rich in hits. Any-hit rate of the full collection: about 3.3%.

SMILES	697 NFkB inh	Gli-Sufu block	Jurkat NFkB inh	esBAF inh	SMARCA2 activ	Jurkat NFkB conf
Cc1nc2ccc(NC(=O)c3ccc(Cl)c(S(=O)(=O)N(C)c4ccccc4)c3)cc2s1	-53	7	16	2	-6	/
CC1=C(C(=O)OCc2ccc3c(c2)OCO3)C(c2ccc(F)cc2)NC(=O)N1 (stereo not given)	-37	-12	59*	-7	-7	34
O=C(/C=C/c1ccco1)Nc1ccc2c(c1)OCCO2	-208	-132	-160	/	0	-58
C[C@H](CO)N1C[C@H](C)[C@H](CN(C)S(=O)(=O)c2cn(C)cn2)Oc2ccc(NS(=O)(=O)c3cn(C)cn3)cc2CC1=O	/	/	/	2	/	/
Cc1ccc(C(=O)NC(NCC2CCCO2)C(Cl)(Cl)Cl)cc1 (stereo not given)	-7	14	6	/	-4	/
Cc1onc(-c2ccccc2)c1C(=O)OCCOc1cccc(Cl)c1	-15	-8	52*	3	-2	13
COc1ccc(Nc2nc(N3CCCC3)c3ccccc3n2)cc1	-24	50	58*	/	-2	20
Cc1noc(C)c1NC(=O)Nc1ccc2c(c1)CC(=O)N([C@@H](C)CO)C[C@@H](C)[C@@H](CN(C)S(=O)(=O)c1ccc(Cl)cc1)O2	/	/	/	-9	/	/
COC(=O)Cc1cc(=O)[nH]c(Nc2nc3ccccc3o2)n1	17	0	8	/	3	/
C/C=C/c1ccc2c(c1)O[C@H](CN(C)C(=O)NC(C)C)[C@@H](C)CN([C@H](C)CO)S2(=O)=O	/	/	/	7	/	/
COc1ccc(CCNC(=O)C2CCC(CNS(=O)(=O)c3ccccc3)CC2)cc1OC (stereo not given)	20	/	4	/	/	/
COCCCNC(=O)c1cc(-c2cccnc2)nc2ccccc12	0	-2	21	-2	-1	/
COc1cc(/C=C2\SC(=S)N(CCC(=O)NC3CCCC3)C2=O)cc(OC)c1OC	8	-13	19	10	-2	/
COCC#Cc1cnc2c(c1)C(=O)N([C@H](C)CO)C[C@H](C)[C@@H](CN(C)C(=O)CCN1CCCCC1)O2	/	/	/	5	/	/
Oc1[nH]c2ccccc2c1N=Nc1nc2ccccc2s1	-227	-78	-174	/	-1	-92
COc1ccc(NC(=O)Cn2nnc(-c3ccccc3NS(=O)(=O)c3ccc(OC)cc3)n2)cc1	-54	7	72*	/	-2	64*
Cc1ccccc1S(=O)(=O)NCC[C@@H]1CC[C@@H](NC(=O)Nc2cccc(Cl)c2)[C@H](CO)O1	/	/	/	3	/	/
Cn1ncc2c(O/N=C(\N)c3ccc(C(C)(C)C)cc3)ncnc21	-192	15	101*	/	/	-18
CCC(=O)Nc1ccc2c(c1)C(=O)N(C)C[C@@H](OC)[C@@H](C)CN(C(=O)c1ccncc1)[C@H](C)CO2	/	/	/	-2	/	/
COc1ccc(/C=C2\CN(Cc3ccccc3)C/C(=C\c3ccc(OC)c(O)c3)C2=O)cc1O	-65	9	53*	-85	5	10
C[C@H]1CN([C@@H](C)CO)C(=O)Cc2cc(NS(=O)(=O)c3ccccc3)ccc2O[C@@H]1CN(C)S(=O)(=O)c1cn(C)cn1	/	/	/	1	/	/
CO[C@H]1CN(C)C(=O)c2ccc(NC(=O)Nc3ccccc3F)cc2OC[C@H](C)NC[C@@H]1C	/	/	/	2	/	/
CN(C)S(=O)(=O)c1cccc(NC(=O)COC(=O)c2ccc3ccccc3n2)c1	19	-2	60*	-9	1	9
Cc1ccc2nc(C(C)O)[nH]c2c1 (stereo not given)	3	1	5	/	0	/
COc1ccc(N(CC(=O)Nc2cc(Cl)ccc2OC)S(=O)(=O)c2c(C)noc2C)cc1	-23	2	69*	-7	-1	32
SMILES	697 NFkB inh	Gli-Sufu block	Jurkat NFkB inh	esBAF inh	SMARCA2 activ	Jurkat NFkB conf
CC1=Nc2cc(C(=O)NCCCOC(C)C)ccc2Sc2ccc(C)cc21	1	-3	64*	/	-2	32
CCCC#Cc1ccc2c(c1)O[C@H](CN(C)C(=O)c1ccccn1)[C@H](C)CN([C@H](C)CO)S2(=O)=O	/	/	/	-2	/	/
CC1CCN(c2c(NCc3ccc(C(=O)N4CCc5ccccc54)cc3)c(=O)c2=O)CC1	-7	17	58*	-5	1	45
O=C(CCCOc1ccc(Cl)cc1Cl)Nc1ccncc1	18	-8	34	14	-5	/
Cc1ccc(S(=O)(=O)Nc2ccc3c(c2)CC(=O)N([C@H](C)CO)C[C@H](C)[C@@H](CN(C)Cc2ccc4c(c2)OCO4)O3)cc1	/	/	/	12	/	/
O=C(Nc1nn(Cc2ccc(Cl)cc2)cc1Br)c1ccc(COc2ccccc2Cl)o1	-18	3	-2	3	-2	/
COc1ccc(NC(=O)Nc2ccc3c(c2)CC(=O)N([C@@H](C)CO)C[C@H](C)[C@@H](CN(C)Cc2ccncc2)O3)cc1	/	/	/	4	/	/
O=[N+]([O-])c1ccc(N2CCN(Cc3ccc(Br)o3)CC2)cc1	15	40	52*	-8	-3	6
CCCN(C)C[C@@H]1Oc2cc(C#C[C@@H](C)O)ccc2S(=O)(=O)N([C@@H](C)CO)C[C@@H]1C	/	/	/	-2	/	/
C[C@@H]1CN([C@@H](C)CO)C(=O)c2cccc(NS(=O)(=O)c3ccc(Cl)cc3)c2O[C@H]1CN(C)C	/	/	/	0	/	/
COc1cc(C(=O)N=c2sc3ccccc3n2C)cc(OC)c1OC	-38	3	-15	/	-2	/
COc1cc(CCC(=O)Nc2nnc(C)s2)cc(OC)c1OC	-36	-9	52*	-5	1	27
CCN(CC)c1ccc2nc3ccccc3[n+](CC)c2c1	18	26	56*	-66	/	56*
Cc1c(C(=O)OC2CCCC2)[nH]c2c1C(=O)CC(c1ccco1)C2 (stereo not given)	-32	46	67*	-35	-3	57*
C[C@H]1CN([C@@H](C)CO)C(=O)c2cc(NC(=O)Cc3cn(C)c4ccccc34)ccc2O[C@H]1CN(C)C(=O)NC1CCCCC1	/	/	/	8	/	/
O=C(Nc1ccc(Nc2ccccc2)cc1)c1ccco1	-198	-74	-137	?	0	/
Cc1nc(C)c(-c2csc(Nc3ccc(N)cc3)n2)s1	1	12	23	22	-2	/
Cc1ccc(C(=O)NN(C)c2nc3ccccc3nc2C(F)(F)F)cc1	-43	14	56*	-5	-1	33
COC(=O)Nc1ccc(S(=O)(=O)N2c3ccccc3CCC2C)cc1 (stereo not given)	-85	10	53*	-2	-2	38
Cc1onc(-c2ccccc2)c1C(=O)Nc1cc(C(F)(F)F)ccc1N1CCOCC1	-52	13	56*	/	-1	29
COc1cccc2sc(Nc3nc(-c4ccncc4)cs3)nc12	-28	-5	60*	/	-1	35
O=C1C=CCC(/C=C/c2ccccc2)O1 (stereo not given)	-165	22	100*	/	4	96*
COc1ccc(C(=O)N/N=C(\C)c2ccccn2)cc1OC	-50	95*	96*	-54	1	16
CCOC(=O)c1[nH]c(C=O)c(C(=O)OCC)c1C	-31	34	59*	/	0	39
N/C(=N\OC(=O)CCc1ccccc1)c1ccc(Br)cc1	-18	-13	-25	37	3	/
CCOc1ccc(C2=Nn3c(nnc3-c3ccc(OC)cc3)SC2)cc1	/	13	/	-30	3	/
